In all, about 410,000 compounds went through this assay and about 18,000 (4.4%) were called active. About 7% were inconclusive and are not listed. This is one part of a sample in which actives are shown more often than they occur. Unmarked numbers belong to inactive results. Cut-off read from the data, not from the text of the source: active = activity change below about -60%; inconclusive = no clear call, values can overlap the other calls; inactive = above about -39%.
% is set by controls: 0 for no effect and ±100 for the full control effect.

A short description of the test: qHTS Assay for inhibitors of the human cytomegalovirus (HCMV). Particulars: HFF cells, HCMV-luciferase reporter, 72 h; at 57.5 µM; hits give low values. In short, it runs like this:
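Cell-based, HFFs, 1000 cells/well, 16 h 37C; cpds in DMSO + HCMV-luc, MOI 1 PFU/cell; 72 h 37C; OneGlo luminescence after 5 min RT; norm. to buffer vs Salinomycin 10uM.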
With `O=C(NC1(C(F)(F)F)NC(=O)N(Cc2cccnc2)C1=O)c1ccccc1Cl` (configuration not stated), the activity change, negative = inhibition is -16%.

With `COc1ccc(C(=O)NC2CC(C)(C)Cc3c2cnn3-c2ccccc2)c(OC)c1` (configuration not stated), the activity change, negative = inhibition is -62.5% (active).

For `COc1ccc(CCNc2cc(N3CCN(C(=O)c4ccccc4OC)CC3)ccc2[N+](=O)[O-])cc1OC`, the activity change, negative = inhibition is -94% (active).

In the case of `Cc1nn(-c2ccccc2)c2c1C(c1cccc([N+](=O)[O-])c1)N(c1ccccc1)C(=O)N2` (configuration not stated), the activity change, negative = inhibition was -9.36%.

In the case of `COc1cccc(C(=O)Nc2c3c(nn2-c2cccc(C)c2C)CS(=O)(=O)C3)c1OC`, the activity change, negative = inhibition was -4.86%.

`COc1cncc(-c2cnc3sc(NCCc4ccccn4)nn23)c1`: the activity change, negative = inhibition was -64.8% (active).

Regarding `CC(=O)c1ccc(NC(=O)CSc2nnc(NC(=O)Nc3ccccc3)s2)cc1`, the activity change, negative = inhibition is 103%.

For `Cc1cc(-c2ccccc2)n2nc(-c3ccccc3)cc2n1`, the activity change, negative = inhibition is -2.35%.

Turning to `COc1cc(OC)cc(C2=Cc3ccccc3C(CC(=O)c3ccco3)N2c2ccc(-c3cnc(OC)nc3)cc2)c1` (configuration not stated), the activity change, negative = inhibition is 18.6%.

For the compound `CCCCCCCCn1c2c(c(=N)c3c1CCC3)CCCC2`, the activity change, negative = inhibition is -99.4% (active).

With `Cc1cc2oc(=O)cc(CN(C)Cc3ccc(OC(F)F)cc3)c2cc1Cl`, the activity change, negative = inhibition was 26.8%.

As for `CC(=NCc1ccc2c(c1)OCO2)C1=C(O)c2ccccc2C1=O`, the activity change, negative = inhibition was 14.5%.

For the compound `Cc1nn2c(=O)cc(COC(=O)CNC(=O)c3ccc(F)cc3)nc2s1`, the activity change, negative = inhibition was -0.933%.

For `Cn1c(SCc2c(F)cccc2Cl)nnc1-c1cnccn1`, the activity change, negative = inhibition was -2.73%.

`C=CCNC(=O)COc1coc(CN2CCN(Cc3ccccc3)CC2)cc1=O`: the activity change, negative = inhibition was -9%.

On to `Cc1cccc2nc(-c3ccc(Cl)s3)c(Nc3ccc4c(c3)OCCO4)n12`, for which the activity change, negative = inhibition was 19.5%.

For the compound `COc1cccc(CNc2nc(C(F)(F)F)nc3ccccc23)c1`, the activity change, negative = inhibition is -73.3% (active).

Regarding `CCOc1ccccc1NC(=O)CN1CCN(S(=O)(=O)c2ccc(Br)cc2)CC1`, the activity change, negative = inhibition is -1.48%.

Take `CN(c1ccccc1)S(=O)(=O)c1cc(C(=O)Nc2nc3ccccc3[nH]2)ccc1Cl`: the activity change, negative = inhibition is -61.3% (active).

Take `S=C(NCc1ccc(Cl)cc1)NC12CC3CC(CC(C3)C1)C2`: the activity change, negative = inhibition was -100% (active).

Turning to `COc1ccc(C)cc1NC(=O)C(=O)NCCc1sc(-c2cccc(C)c2)nc1C`, the activity change, negative = inhibition is -4.02%.

As to `O=S(=O)(c1ccc(C2CCCCC2)cc1)N1CCN(c2ccc(Cl)c(Cl)c2)CC1`, the activity change, negative = inhibition is 9.35%.

Regarding `Cc1cccn2c(=O)c(/C=C(\C#N)C(N)=O)c(N3CCCCCC3)nc12`, the activity change, negative = inhibition is -70.1% (active).

For `Cc1ccc(S(=O)(=O)N2C[C@@H]3CCCC[C@@H]3[C@@H](C)[C@H]2c2cn(Cc3ccccc3)c3ccc(F)cc23)cc1`, the activity change, negative = inhibition was -65.2% (active).

`COC(=O)c1ccc(NC(=O)CN(c2ccc(C)cc2)S(=O)(=O)c2c(C)n[nH]c2C)cc1`: the activity change, negative = inhibition is 30%.

For the compound `O=C(CSc1nccn1Cc1ccc(F)cc1)NCc1ccccc1`, the activity change, negative = inhibition was -14.9%.

Regarding `COc1ccc2c(c1)CCc1c(C(=O)Nc3cc(C)ccc3O)noc1-2`, the activity change, negative = inhibition was -8.9%.

Turning to `CCC[C@H]1[C@@H](NS(=O)(=O)c2ccc(F)cc2)CC[C@@]23CCCN2C(=O)CCC[C@@H]13`, the activity change, negative = inhibition was -4.65%.

`O=C1CN(C(=O)Nc2ccccc2C(F)(F)F)C(c2ccccc2)c2c(sc3c2CCCC3)N1` (configuration not stated): the activity change, negative = inhibition was -16.6%.

For `O=C(CCc1ccccc1)NCc1ccc2c(c1)CCN2C(=O)c1ccccc1`, the activity change, negative = inhibition is -7.19%.

In the case of `C=CCC1(C#N)C(=S)NC(C)=C(C(=O)OCC)C1c1ccccc1` (configuration not stated), the activity change, negative = inhibition is 21.2%.

On to `Cc1ccc2nc(COc3ccccc3NC(=O)Nc3ccc(F)c(Cl)c3)cc(=O)n2c1`, for which the activity change, negative = inhibition was 9.77%.

On to `COc1ccc2nc3n(c(=O)c2c1)-c1ccc(Cl)cc1C(=O)NC3Cc1ccccc1` (configuration not stated), for which the activity change, negative = inhibition is -25.7%.

`Cc1ccc(-c2csc(NC3OC(=O)c4ccccc43)n2)cc1` (configuration not stated): the activity change, negative = inhibition was 0% (active).

For the compound `CCCc1cc(=O)n2[nH]c(NCc3ccc(CC)cc3)nc2n1`, the activity change, negative = inhibition is -6.39%.

In the case of `COc1cccc(NC(=O)N2CCC(NC(=O)C(Cc3cccc(C)c3)NC(C)=O)CC2)c1` (configuration not stated), the activity change, negative = inhibition was -66.8% (active).

Regarding `COc1ccc(C2c3c(oc4ccccc4c3=O)C(=O)N2Cc2ccc3c(c2)OCO3)cc1` (configuration not stated), the activity change, negative = inhibition was -4.99%.

On to `Cc1ccc2[nH]c3c(=O)n(CC(=O)NC(C)C)ncc3c2c1`, for which the activity change, negative = inhibition was 5.38%.

Consider `CCCn1c(=N)c(C(=O)NCc2ccccc2)cc2c(=O)n3cccc(C)c3nc21`, for which the activity change, negative = inhibition was -7.61%.

Consider `Nc1nnn(CC(=O)N/N=C/c2ccccc2)n1`, for which the activity change, negative = inhibition is -9.02%.

For `O=C(Nc1ccc(CSc2ccccc2)cc1)c1ccc(CN2CCOCC2)cc1`, the activity change, negative = inhibition is -79.7% (active).

As to `COc1cc2[nH]c(=O)n(Cc3ccc(C(=O)NCc4ccc(C)cc4)cc3)c(=O)c2cc1OC`, the activity change, negative = inhibition was -0.48%.

In the case of `Cc1ccccc1-n1c(=O)c2ccccc2n(Cc2ccc(F)cc2)c1=O`, the activity change, negative = inhibition is -13.5%.

For `CCN1C(=O)N[C@@H](CCc2ccccc2)C(C(=O)OC)=C1C`, the activity change, negative = inhibition was -1.16%.

With `COc1ccc(N(CC(=O)Nc2ccc(F)c(F)c2)S(=O)(=O)c2c(C)[nH]c(=O)[nH]c2=O)cc1`, the activity change, negative = inhibition is 0%.

Regarding `O=C(CN1CCN(c2ccc(Cl)cc2)CC1)NCc1cccs1`, the activity change, negative = inhibition is -26.2%.

In the case of `O=C(Nc1ccc(Br)cc1)c1cc2nc(-c3ccccc3)cc(-c3ccccc3)n2n1`, the activity change, negative = inhibition was 22.2%.

As for `O=C(CSc1nnc(CNC(=O)c2ccccc2)n1-c1ccc(F)cc1)Nc1ccccc1F`, the activity change, negative = inhibition was -5.45%.

For `COC(=O)[C@@]1(Sc2ccc(OC)cc2)CC(=O)N(c2ccc(OC)cc2C)[C@@H]1c1ccc(OC(C)C)c(OC)c1`, the activity change, negative = inhibition was 10.7%.

Turning to `CC(C)Nc1ncnc2c1nnn2Cc1ccccc1`, the activity change, negative = inhibition is 45.3%.

In the case of `COc1ccc(C(CNC(=O)c2ccc(NS(=O)(=O)c3ccc(F)c(C)c3)cc2)N(C)C)cc1` (configuration not stated), the activity change, negative = inhibition is -9.49%.

Regarding `NC(=O)c1ccc(Nc2ccc3c(c2)CCC3)c([N+](=O)[O-])c1`, the activity change, negative = inhibition was -8.76%.

Regarding `COc1ccccc1CNC(=O)c1ccc(CS(=O)c2ccccc2Cl)o1` (configuration not stated), the activity change, negative = inhibition is 9.25%.

As for `O=C(CCCCn1c(=O)c2ccccc2n(CC(=O)Nc2cccc(C(F)(F)F)c2)c1=O)NCc1ccc2c(c1)OCO2`, the activity change, negative = inhibition is -22.6%.

With `CCC(=O)N1CCc2cc(S(=O)(=O)NC(C(=O)N3CCc4ccccc4C3)C(C)C)ccc21` (configuration not stated), the activity change, negative = inhibition was -14.7%.

On to `CCOC(=O)c1ccc(N2C(=O)c3n[nH]c(-c4ccco4)c3C2c2ccc(O)cc2)cc1` (configuration not stated), for which the activity change, negative = inhibition was -8.9%.

Consider `Cc1ccc(NC(=O)c2ccc(CN3CC(=O)N4CCCCC4C3=O)cc2)c(Cl)c1` (configuration not stated), for which the activity change, negative = inhibition is 48%.

The record behind these values is PubChem BioAssay AID1259415 (National Center for Advancing Translational Sciences (NCATS), 2018).
